# Results from ChEMBL document CHEMBL3988442, “University of Dundee, Small-Polar-MMV Screening Library” (2021).
# Screen size: about 48,000 compounds; about 13,000 (27%) showed an effect of 50% or more. Some of the results follow.
# Tested on: Wolbachia pipientis
# Experiment: Anti-Wolbachia Cell-Based Screen
# Assay type: functional
# Design: scale not given: in the data most compounds retested in dose-response had high values
# Details: 5 µM
row,Structure (SMILES),Percent Effect [%]
1,CCCc1cc(CNC2CCN(c3cc(C(C)C)nc(C)n3)CC2)on1,93.6
2,Cc1ccc2c(C)c(C(=O)NCCc3csc(N)n3)oc2c1,32.42
3,CCc1ncc2c(n1)CN(C(=O)Cc1cc(OC)cc(OC)c1)C2,-17.96
4,COc1cc(C(C)NCc2c[nH]nc2C)ccc1OCCO (stereo unspecified),-5.579
5,O=C(CCN1CCOC(CNc2cccnn2)C1)NC1CCCCC1 (stereo unspecified),89.48
6,Cl.NC1CCN(C(=O)c2c(F)cccc2Br)CC1,2.266
7,CN(C)C(=O)c1cccc(C2CNCCN2C)c1 (stereo unspecified),117.5
8,Cn1cccc1CN1CCC2(CCCN(C(=O)Cc3cccnc3)C2)C1 (stereo unspecified),5.928
9,Clc1ccccc1-c1nc(CNC2CCc3ncnn3C2)co1 (stereo unspecified),83.87
10,Cc1c(C)c2c(c(C)c1O)CC[C@](C)(C(=O)O)O2 [(R)-TROLOX],132.5
11,CC(C)Cn1cnc2ccc(NC(=O)CCCn3cccn3)cc2c1=O,102.5
12,CC(=O)N1N=C(c2ccccc2)OC1C(=O)NCC(=O)OC(C)(C)C (stereo unspecified),126.7
13,Cc1ccc(-c2cn(C3CCN(C(=O)[C@H]4CCCO4)CC3)nn2)cc1,-12.17
14,COc1ccccc1N1CCN(CC[C@H](O)c2ccccc2)CC1=O,-5.081
15,Cc1cn(Cc2ccccc2)nc1N,112.8
16,O=C(O)C(F)(F)F.O=S(=O)(C1CC1)N1CCc2ncnc(-c3ccncc3)c2CC1,-12.42
17,COCc1noc(-c2ccc(N3CCCCC3CO)nc2)n1 (stereo unspecified),-1.816
18,CCC1CN(C(=O)c2[nH]nc(C)c2Br)CCO1 (stereo unspecified),-57.1
19,CN(C)C(=O)c1ccc(OC2CCCC2)cc1,1.251
20,Cc1ccn(Cc2nc(CC(C)C)no2)c(=O)c1,-2.116
21,CC(C)c1ncc2c(n1)CN(Cc1nc(-c3cccs3)no1)CC2,1.311

row,Structure (SMILES),Percent Effect [%]
1,Cc1noc(C)c1C(=O)N1C[C@H]2CCC[C@@]2(COc2ccccn2)C1.O=C(O)C(F)(F)F,-9.504
2,Cc1occc1C(=O)N1CCCC(c2nncn2C)C1 (stereo unspecified),118
3,CC(C)(C)c1nnc(CN2CCn3c(nnc3C3CC3)C2)o1,-1.017
4,CN(C)CCOCC1CN(C(=O)c2ccsc2)Cc2ccnn2C1.O=C(O)C(F)(F)F.O=C(O)C(F)(F)F (stereo unspecified),-7.951
5,Cc1ccccc1N1CCCN(C(=O)CCc2cccnc2)CC1,13.31
6,Cc1nc(CN2CCN(C)C(=O)C23CCN(CC2CCCC2)CC3)cs1,121.4
7,Cc1cc(C)n(CC2CCCN2Cc2c(C)noc2C)n1 (stereo unspecified),3.056
8,CC(=O)N1CCCC1C(=O)NCCOc1cccc(F)c1 (stereo unspecified),92.85
9,CN1CCCN(c2nc(C3CC3)ns2)CC1,-64.99
10,Cc1cc(C)cc(N2CCN(C(=O)C3CN(C)C(=O)N3)CC2=O)c1 (stereo unspecified),83.41
11,Clc1cc(CN2CCCC2Cn2cncn2)c2ncccc2c1 (stereo unspecified),9.576
12,CCN(CCn1cccn1)Cc1nc(-c2cccs2)oc1C,6.026
13,CCN(CC)C1CCN(C(=O)NCc2nncn2CC)CC1,7.856
14,O=C(O)C(F)(F)F.O=C(c1cocn1)N1CC[C@H]2OCC[C@@]2(COc2ncccc2F)C1,4.073
15,CN(Cc1ccco1)C(=O)NCC(c1cccs1)N(C)C (stereo unspecified),1.793
16,O=C(O)c1c[nH]c2cc(NS(=O)(=O)c3ccc(Cl)cc3F)ccc12,101.8
17,CCOCC1CN(S(=O)(=O)CC)Cc2nn(C)cc21 (stereo unspecified),-1.442
18,CCN(Cc1csc(CS(C)(=O)=O)n1)c1cccc(CO)c1,6.548
19,CC(=O)N1C[C@@H](F)[C@@H](OCc2nc3cc(C)c(C)cc3[nH]2)C1,-18.48
20,COCCN(Cc1ccc(F)cc1Cl)C(=O)c1cc(C)n[nH]1,6.366
21,Cc1cc(C)n(CC2CCCN2C(=O)Cc2csc(C)n2)n1 (stereo unspecified),-5.348

row,Structure (SMILES),Percent Effect [%]
1,CN(C(=O)c1ccncc1Cl)c1ccccc1S(C)(=O)=O,-0.2522
2,COc1cc(-c2cccc3c2OC(CN)C3)ccc1O (stereo unspecified),12.42
3,CCS(=O)(=O)NCC1CCN(c2cnccn2)CC1,106
4,Cc1cnc(C(=O)N2CCC3(CC2)CC(c2ccccc2)C(=O)N3)cn1 (stereo unspecified),-6.858
5,Cc1nc(CN2CCC(C(=O)O)(n3ccc(C(C)C)n3)CC2)co1,99.57
6,CN(C)c1ccc(CN2CCN(c3ccc(C#N)cc3)C(=O)C2)cn1,27.75
7,CCC[C@H]1CN(CCS(C)(=O)=O)C[C@@H]1NC(=O)c1ccn(C)n1,-3.531
8,COc1ccnc(CN(C)C(=O)CSc2nnc(N)s2)c1,0.9714
9,Cc1c[nH]c(CN2CCN(C)C3(CCC(=O)N(CC4CC4)CC3)C2)n1 (stereo unspecified),-1.954
10,CCCC(C)CS(=O)(=O)NCc1cccnc1N(C)C (stereo unspecified),13.21
11,CC(C)N(CCNc1nc(C2CCCC2)nc2c1cnn2C)C(C)C,-18.52
12,Cn1cc(CNc2ccc(CCN3CCC(C(N)=O)CC3)cc2)cn1,-15.36
13,CCN(Cc1ccccc1C)S(C)(=O)=O,-4.247
14,CCOC(=O)NC1CCCN(c2cncc(Br)c2)C1 (stereo unspecified),-1.321
15,O=S(=O)(NCCn1ccc(-c2ccncc2)n1)C1CC1,-3.151
16,CC(C)c1cccc(CSc2nnc(Cn3cncn3)o2)n1,-1.93
17,CNc1cc2c(nn1)CCN(C(=O)c1ccoc1)C2,3.239
18,N#Cc1ccc(OC2CCN(CC(=O)NCC3CCCO3)CC2)cc1 (stereo unspecified),1.578
19,COc1cccc(-c2noc(-c3ccc(NCC4CC4)nc3)n2)c1OC,-9.972
